# Screening data as filed in PubChem.
# PI5P4K alpha inh = blocks human PI5P4K alpha kinase activity; P48426; PI5P4Kalpha enzyme, ADP-Glo luminescence, 60 min; stronger effect = lower value; max response, %; 330,000 tested, 1.2% active; AID 652105; active = max response of -50% or lower; inconclusive = between -30% and -50%; inactive = -30% or higher; note: value at the top dose of about 77 µM; % is set by controls: 0 for no effect and ±100 for the full control effect
#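 Controls without substrate or without enzyme flank wells where PI5P4Kalpha converts substrate using 5 microM ATP (final). Incubation lasts 60 minutes at room temperature; ADP formed is read by ADP-Glo luminescence.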
# FEN1 inh = human FEN1 inhibition | Recombinant FEN1 flap cleavage, fluorescence, 15 min | Potency, µM (doses to about 114 µM), inactives show at the highest dose activity change, negative = inhibition, hits mostly inhibitors | 390,000 tested, 0.35% active; note: potency is the fitted concentration of half-maximal effect; % is set by controls: 0 for no effect and ±100 for the full control effect; nearly all actives have a fitted effect of over 65% in size
# Target sequence (P39748 whole entry, looked up): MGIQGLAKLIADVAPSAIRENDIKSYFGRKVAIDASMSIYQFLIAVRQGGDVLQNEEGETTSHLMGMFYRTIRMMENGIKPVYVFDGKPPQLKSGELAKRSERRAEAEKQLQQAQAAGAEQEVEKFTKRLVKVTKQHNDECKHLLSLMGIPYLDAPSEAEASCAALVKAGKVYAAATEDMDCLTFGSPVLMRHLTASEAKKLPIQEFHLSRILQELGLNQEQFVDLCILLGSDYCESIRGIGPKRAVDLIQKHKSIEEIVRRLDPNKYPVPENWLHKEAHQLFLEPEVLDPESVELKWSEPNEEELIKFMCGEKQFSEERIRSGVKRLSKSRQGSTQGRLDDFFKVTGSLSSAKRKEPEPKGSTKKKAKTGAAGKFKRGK
#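 Compounds are tested as a concentration series against 10 nM FEN1; after a 15 min room-temperature preincubation, 50 nM substrate starts cleavage, with plate reads at 0 and 15 min. Normalized responses are fitted by a Hill equation.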
# POLH inh = inhibitors of human DNA polymerase eta | Q9Y253 | recombinant Pol eta, fluorescent DNA replication assay | Potency, µM (top dose mostly 114 µM), inactives show at the highest dose activity change, negative = inhibition, usual class: inhibitors | 390,000 tested, 1.2% active | AID 588591; note: potency is the fitted concentration of half-maximal effect; % is set by controls: 0 for no effect and ±100 for the full control effect
#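 Pol eta (10 nM) was preincubated with compounds for 15 min at room temperature, after which fluorescent replication substrate (50 nM final) was added to start the reaction. Fluorescence was read kinetically at 0 and 10 min.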
# Pol beta inh = blocks human DNA polymerase beta activity; P06746; Pol beta primer extension/strand displacement, fluorescence kinetic; Potency, µM (titrated, usually from 114 µM), inactives show at the highest dose activity change, negative = inhibition, most hits filed as inhibitors; 340,000 tested, 1.3% active; note: potency is the fitted concentration of half-maximal effect; % is set by controls: 0 for no effect and ±100 for the full control effect
#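 Reaction started by 50 nM substrate onto compound-treated Pol beta (10 nM, 15 min preincubation, room temperature); plates read at 0 min and 10 min. Normalized concentration-effect data fitted by four-parameter Hill equation.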
# POLI inh = blocks human DNA polymerase iota activity; 390,000 tested, 1% active; Potency, µM (top dose mostly 115 µM), without a hit: at the top dose activity, negative = inhibition, usual class: inhibitors; Q9UNA4; Pol iota fluorescent replication assay, 10 min; note: potency is the fitted concentration of half-maximal effect
#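 Pol iota at 10 nM preincubated 15 min with compounds at room temperature; reaction started with fluorescent substrate, 50 nM final. Fluorescence read kinetically at 0 and 10 min; buffer-only wells as negative control.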
# POLK inh = DNA polymerase kappa (human) inhibition; purified Pol kappa, fluorescent DNA synthesis assay, 10 min; Potency, µM (series often up to 107 µM), without a hit: at the highest dose activity, negative = inhibition, actives largely listed as inhibitors; 400,000 tested, 0.53% active; AID 588579; note: potency is the fitted concentration of half-maximal effect; % is set by controls: 0 for no effect and ±100 for the full control effect
#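 Activity was followed as the change in fluorescence between reads at 0 and 10 min after starting the reaction with 50 nM substrate. Beforehand, 10 nM polymerase had been preincubated with compound for 15 min at room temperature.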
# * marks the source's active call; other numbers are inactive results; u = inconclusive; x = no result given; ! = not confirmed by another sample; [ ] = remark or other dose. The list is not random: actives were taken first. Their share in the collection is about 2.8%. Unless noted, calls come from the whole dose curve; as a rule, active = well fitted curve in the direction sought with a large enough effect; inconclusive = small, poorly fitted or top-dose-only effect, or another doubt; inactive = no such curve, though single readings can be large; an effect the other way counts as inactive or inconclusive.
SMILES,PI5P4K alpha inh,FEN1 inh,POLH inh,Pol beta inh,POLI inh,POLK inh
O=C(/C=C/c1ccco1)NC(=S)Nc1cccc(-c2nc3ccccc3s2)c1,-21,-14%,u,x,u,-23%
CCc1nc2ccc(C(=O)NCCN3CCNC3=O)cn2c1N(C)Cc1ccc(OC)cc1,-8,x,x,x,x,x
CCOc1ccc(C2C(C(N)=O)=C(C)Nc3nc(-c4cccc(Cl)c4)nn32)cc1OC (stereo unspecified),x,-2%,-3%,-1%,-8%,-13%
COc1cc(C)ccc1OCC(=O)Nc1ccc2c(c1)OCO2,-11,16%,1%,x,5%,1%
CCCn1c(SCC(=O)N(C)CC(=O)Nc2ccc(C)cc2)n[nH]c1=O,5,1%,-13%,x,-12%,16%
COc1cc(S(=O)(=O)O)c(C)cc1N=Nc1c(O)ccc2cc(S(=O)(=O)O)ccc12,x,35µM*,x,x,45µM*,79µM*
O=C(CSc1ccccn1)N1CCNC1=O,3,6%,-14%,x,100%,-6%
CC(/C=N\NC(=O)CN1CCN(S(=O)(=O)c2ccc(C)cc2)CC1)=C\c1ccccc1,-1,-16%,-16%,2%,11%,-22%
Cc1ccc(C)c(CSc2nnc(C)c(=O)[nH]2)c1,1,-3%,-19%,5%,72%,-3%
CC(C)Sc1nnc(NC(=O)c2ccco2)s1,-7,13%,89µM*,-22%,u,-17%
COc1ccc(N2C(=O)C(Cl)=C(Oc3cccc(OC)c3)C2=O)cc1,-87*,-20%,-12%,3%,u,0%
CCCCC[C@@H](/C=C/C1C(=O)C=C[C@H]1C/C=C\CCCC(=O)O)OC(C)=O (stereo partly specified),-6,5%,45µM*,x,u,-19%
Cc1cc(NC(=O)c2cc(-c3ccc(F)cc3)on2)nn1Cc1ccc(Cl)cc1,x,-4%,3%,4%,-3%,-10%
CC(=O)OCC1=C(C(=O)OC(C)(C)C)N2C(=O)[C@@H](NC(=O)Cc3ccccc3)[C@H]2SC1,-51*,u,u,x,32µM*,u
COc1ccc(/C=C2/C(=O)N(Cc3ccccc3)N=C2C)cc1,10,1%,-18%,70%,22µM*,-3%
Cc1ccc(C(=O)Nc2ccc(S(=O)(=O)NC3=NCCCCC3)cc2)c(C)c1,2,-13%,-18%,x,58%,2%
CN=c1scc(-c2ccc(F)cc2)n1/N=C/c1ccc(O)c(O)c1,-23,-12%,u,5µM*,u,-23%
O=C(c1cccs1)N1CCN(c2ncc(Br)cn2)CC1,0,-7%,-10%,3%,-7%,2%
CCOC(=O)Cc1[nH]nc2c1C(C1C=CCCC1)C(C#N)=C(N)O2 (stereo unspecified),-51*,8%,u,u,u,-5%
C=C(C)COc1ccc2oc(C)c(C(=O)OCCOC)c2c1,x,-13%,1%,15%,89µM*,-2%
COc1ccccc1OCCCSc1nc(-c2ccc(C(C)(C)C)cc2)nc2cc(=O)[nH]n12,x,-13%,79µM*,u,u,u
N#CC1=C2SCN(Cc3ccccc3)CN2C(=O)CC1c1cccs1 (stereo unspecified),-59*,u,-21%,u,u,-44%
Cc1nn(C)cc1S(=O)(=O)Nc1ccc(C(F)(F)F)cc1,1,6%,-18%,0%,27%,-17%
CCCC[n+]1ccn(C2=C([O-])c3ccccc3C(=O)/C2=N\S(=O)(=O)c2ccccc2)c1,3,-14%,-7%,25%,-9%,-5%
O=C1COc2ccc(C(=O)COC(=O)c3ccccn3)cc2N1,1,-1%,-4%,x,49%,-7%
SMILES,PI5P4K alpha inh,FEN1 inh,POLH inh,Pol beta inh,POLI inh,POLK inh
Cc1cc(-c2csc(NC(=O)c3ccc(=O)[nH]c3)n2)c(C)n1Cc1ccccc1,-23,-8%,-14%,20µM*,3%,-7%
Cc1ccc(N2CCN(S(=O)(=O)c3cc(C(=O)Nc4cc(Cl)cc(Cl)c4)ccc3F)CC2C)cc1 (stereo unspecified),x,8%,0%,-1%,10%,-5%[60.1 µM]
NC1C(N)C(N)C1N (stereo unspecified),x,-15%,x,x,45%,-30%
CCOC(=O)c1c(C)[nH]c(C)c1S(=O)(=O)N(C)CC(=O)Nc1ccccc1F,-2,14%,-9%,-1%,50µM*,45µM*
CCN1/C(=C/c2sc(-c3ccccc3C)c[n+]2C)Sc2ccccc21,-5,u,-19%,u,101%,-25%
CCc1ccc(N=C2NC(=O)/C(=C/c3cc(OC)c(O)c(OC)c3)S2)cc1,-54*,u,-25%,u,1%,-11%
CCOC(=O)C(CC)n1cnc2c(nnn2-c2cccc(OC)c2)c1=O (stereo unspecified),5,2%,-6%,-2%,129%,-2%
CCOc1ccc(NC(=O)c2c(C)oc3nc(C)nc(N4CCOCC4)c23)cc1,x,16%,-5%,2%,-1%,-8%
Cc1ccc(C(=O)/C=C/C(=O)c2ccc(C)cc2)cc1,-53*,-3%,-21%,3%,30%,-7%
O=C(NCCc1c[nH]c2ccccc12)c1ccccc1O,x,x,x,x,x,10%[60.1 µM]
O=C(CSc1ccc2nnc(-c3cccc(F)c3)n2n1)NCc1ccco1,x,-9%,0%,79µM*,u,-39%
CCC(=O)Nc1cc2c(cc1C(=O)c1ccccc1)OCCO2,-5,-8%,-8%,79µM*,11%,-7%
O=C(CCN1C(=O)/C(=C\c2ccccc2)SC1=S)NCCCN1CCOCC1,0,-12%,7%,21%,5%,-7%
COc1cccc(C(=O)NC(=S)Nc2ccc(Cl)cc2C(=O)O)c1,-63*,10%,-18%,0%,36%,3%
CCC[C@@H]1CCCO[C@@](C(=O)NCc2cc(C)n(C)n2)(C(F)(F)F)C1,2,-14%,-19%,x,89µM*!,u
Cc1c(Nc2nc3ccccc3n3c(C)nnc23)cccc1C(=O)O,x,-1%,-7%,-9%,17%,-2%
CCOC(=O)c1ccc(NC(=O)Cn2ncc(Cl)c(Cl)c2=O)cc1,-72*,-3%,u,2%,28µM*,-13%
O=S(=O)(c1cccs1)N1CN(CC2CCCO2)c2nc3ccccc3nc21 (stereo unspecified),x,-12%,1%,1%,14%,-4%
CCOC(=O)NC1(NC(C)C)Oc2ccccc2O1,-4,-2%,-15%,5%,u,11%
CCCCC(=O)N(C)c1c(CC)nc2c(OCC(=O)c3ccc(F)cc3)cccn12,-7,x,x,x,x,x
Cc1cc(C(=O)NC(Cc2c[nH]c3ccccc23)C(=O)O)c(C)o1 (stereo unspecified),-4,4%,-7%,-1%,132%,-13%
